Nrf2 block: Nrf2 qHTS screen for inhibitors | A549 ARE-Fluc reporter, luciferase luminescence, 18-24 h | Potency, µM (highest dose often 46 µM), for inactives: at the top dose activity change, negative = inhibition, actives largely listed as inhibitors | 2.1% of 360,000 active; further: potency means the concentration at half of the fitted maximal effect; nearly all actives have a fitted effect of over 60% in size
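A549 ARE_Fluc cells, 5000/well, 5% FBS OPTI-MEM; compounds in dose-response, 18-24 h at 37 °C/5% CO2; CellTiter-Fluor viability read (Ex 405/Em 525), then BugLite luciferase luminescence = Nrf2 activity.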
PI4K2A inh: qHTS for small molecular inhibitors of PI4K2A; purified PI4K2A, ADP-Glo luminescence, 1 h; stronger effect = lower value; activity change, negative = inhibition, % at 76.9 µM; 0.13% of 420,000 active; in the data active means activity change below about -50%; inconclusive means mostly about -30% to -49%;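 further: -100% = wells without enzyme as full effect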
Target sequence (Q9BTU6 whole entry, looked up): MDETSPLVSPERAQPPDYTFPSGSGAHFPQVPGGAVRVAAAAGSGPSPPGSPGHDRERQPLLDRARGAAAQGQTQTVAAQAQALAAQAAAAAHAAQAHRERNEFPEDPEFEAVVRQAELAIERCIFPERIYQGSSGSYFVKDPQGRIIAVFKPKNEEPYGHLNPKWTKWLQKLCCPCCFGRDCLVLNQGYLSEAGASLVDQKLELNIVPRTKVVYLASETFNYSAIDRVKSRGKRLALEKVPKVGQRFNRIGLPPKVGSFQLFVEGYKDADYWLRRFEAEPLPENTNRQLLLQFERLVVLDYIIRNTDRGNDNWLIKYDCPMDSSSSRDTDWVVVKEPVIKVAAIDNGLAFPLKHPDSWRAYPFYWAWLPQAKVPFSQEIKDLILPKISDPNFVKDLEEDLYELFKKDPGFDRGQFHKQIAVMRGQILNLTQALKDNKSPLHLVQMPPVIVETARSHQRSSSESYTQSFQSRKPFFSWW
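In this quantitative HTS, ADP production by PI4K2A was quantified luminescently after 1 h at ambient temperature; 100 microM adenosine served as plate-quality control.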
Giardia killer: Small Molecules that selectively kill Giardia lamblia: qHTS | Giardia lamblia trophozoite viability | activity change, % at 7.66 µM, hits read low | 0.15% of 340,000 active | AID 540267, 2011; in the data active means activity change below about -80%; inconclusive means between about -30% and that limit;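 further: parasites exposed to compound for two days anaerobically before the ATP read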
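Luminescent ATP signal served as the viability read-out, measured 15-30 min after adding ATP detection reagent to trophozoites that had been incubated with compounds for 48 hrs at 37 deg C anaerobically at 100 cells/well.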
KB-V1 MDR tox: qHTS assay for MDR1-selective chemotherapeutics: Primary screen using the drug-selected MDR subline cells KB-V1; KB-V1 MDR cells viability, CellTiter-Glo, 72 h; Potency, µM (top dose mostly 46.1 µM), usual class: cytotoxic; 3.4% of 400,000 active; further: potency means the concentration at half of the fitted maximal effect; nearly all actives have a fitted effect of over 60% in size
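Following 72 h at 37 degrees C with compound, KB-V1 cell viability was read by CellTiter-Glo luminescence, medium being phenol-red-free DMEM plus 10% FBS; concentration-response parameters came from normalized, curve-fitted qHTS data.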
A549 viability: Nrf2 qHTS screen for inhibitors: counterscreen for cytotoxicity | 0.16% of 390,000 active | A549 ARE-Fluc cells, CellTiter-Fluor viability, 18-24 h | Potency, µM (top dose mostly 46 µM), for the others: at the top dose activity change, negative = cytotoxicity, hits mostly inhibitors | AID 504648, 2011; further: potency means the concentration at half of the fitted maximal effect
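A549 ARE_Fluc cells in 5% FBS OPTI-MEM were exposed to compounds in concentration-response for 18-24 h at 37 deg C. Viability was read by CellTiter-Fluor fluorescence (Ex 405/Em 525) after 30 min, before the luciferase read.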
KB-3-1 tox: qHTS assay for MDR1-selective chemotherapeutics: Primary screen using the parental adenocarcinoma cell KB-3-1. KB-3-1 viability, CellTiter-Glo ATP luminescence, 72 h. Potency, µM (series often up to 46.1 µM), actives largely listed as cytotoxic. 1.4% of 400,000 active. AID 1347075, 2019; further: potency means the concentration at half of the fitted maximal effect; nearly all actives have a fitted effect of over 60% in size
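Parental KB-3-1 viability, qHTS format: 72 h compound exposure, 37 °C; CellTiter-Glo; media-only wells and DMSO plates as controls; concentration-effect fits on corrected data.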
An asterisk follows results filed as active. The list is not random: actives were taken first. Their share in the collection is about 5.7%. Unless noted, the call rests on the fitted dose curve; in most records, active means well fitted curve in the direction sought with a large enough effect; inconclusive means small, poorly fitted or top-dose-only effect, or another doubt; inactive means no such curve, though single readings can be large; an effect the other way counts as inactive or inconclusive. Unless noted, on the % scale 0 is the no-effect control and ±100 the full control effect.

`Cc1cc(NC(=O)CN(C)S(=O)(=O)c2ccc3c(c2)CCCC(=O)N3)ccc1Br` gave Nrf2 block 21µM*, PI4K2A inh -4, KB-V1 MDR tox 16µM*, A549 viability -9% and KB-3-1 tox inconclusive.
COc1ccc(-n2c(C)cc(C(=O)COC(=O)Cn3cnc4ccccc43)c2C)cc1 was read as Nrf2 block inconclusive, PI4K2A inh 2, Giardia killer 18, KB-V1 MDR tox inactive, A549 viability -2% and KB-3-1 tox inconclusive.
Screening CCC1(O)CC2CN(CCc3c([nH]c4ccccc34)[C@@](C(=O)OC)(c3cc4c(cc3OC)N(C=O)C3[C@]45CCN4CC=C[C@@](CC)([C@@H](OC(C)=O)[C@]3(O)C(=O)OC)[C@H]45)C2)C1 (stereo not given in full) returned PI4K2A inh -3.
For CC(NC(=O)c1cc2sccc2n1C)c1ccc2c(c1)OCCO2 (stereo not given) the results were Nrf2 block inconclusive, PI4K2A inh 7, Giardia killer 7, KB-V1 MDR tox 21µM*, A549 viability 12% and KB-3-1 tox inconclusive.
Screening Cc1ccc(/C=C2\CCCC3=C2NC(=S)NC3c2ccc(C)cc2)cc1 (stereo not given) returned Nrf2 block 26%, PI4K2A inh -1, Giardia killer -9, KB-V1 MDR tox 16µM*, A549 viability 6% and KB-3-1 tox inconclusive.
Screening O=S(=O)(c1ccc(S(=O)(=O)N2CCCC2)cc1)N1CCCCCC1 returned Nrf2 block -15%, PI4K2A inh 0, Giardia killer -15, KB-V1 MDR tox inactive, A549 viability 4% and KB-3-1 tox inactive.
For CCN1C/C(=C\c2cccc([N+](=O)[O-])c2)C(=O)/C(=C/c2cccc([N+](=O)[O-])c2)C1 the results were Nrf2 block 8%, PI4K2A inh 5, Giardia killer inconclusive, KB-V1 MDR tox inconclusive, A549 viability 1% and KB-3-1 tox 0.92µM*.
Screening Cc1ccc(-c2cc3ncc(C(=O)c4cc([N+](=O)[O-])ccc4O)cn3n2)cc1 returned Nrf2 block 4%, PI4K2A inh -1, KB-V1 MDR tox inactive, A549 viability -1% and KB-3-1 tox 16µM*.
COc1ccc(CNc2nc(N)nc3nc[nH]c23)cc1 was read as Nrf2 block 17%, Giardia killer -1, KB-V1 MDR tox inactive, A549 viability 2% and KB-3-1 tox inactive.
Cc1ccc(C(=O)N/N=C2\CCc3ccccc32)c(C)c1 was read as Nrf2 block inconclusive, PI4K2A inh 1, Giardia killer inconclusive, KB-V1 MDR tox 23µM*, A549 viability -1% and KB-3-1 tox inactive.
For CC1CN(Cc2ccccc2)c2ccccc2NC1=S (stereo not given) the results were Nrf2 block -10%, PI4K2A inh 8, Giardia killer -12, KB-V1 MDR tox 21µM*, A549 viability 15% and KB-3-1 tox inconclusive.
`COc1ccc(CC(=O)Nc2sc3c(c2C(N)=O)CCCC3)cc1OC` gave Nrf2 block inconclusive, PI4K2A inh 4, Giardia killer -19, KB-V1 MDR tox 13µM*, A549 viability -3% and KB-3-1 tox inconclusive.
For Cc1cc(C)c(NC(=O)Cc2csc(C)n2)c(Cl)c1 the results were Nrf2 block 10%, PI4K2A inh -3 and A549 viability 0%.
`CCOc1ccc(OCCSc2ccc(S(=O)(=O)N3CCN(C)CC3)cn2)cc1` gave Nrf2 block inconclusive, PI4K2A inh 1, Giardia killer 8, KB-V1 MDR tox inactive, A549 viability -2% and KB-3-1 tox inactive.
`Cc1cccc(-n2ncc3c(NCc4ccccc4)ncnc32)c1` gave Nrf2 block 4%, PI4K2A inh -2, Giardia killer -22, KB-V1 MDR tox 6.5µM*, A549 viability -12% and KB-3-1 tox 3.3µM*.
`CCOC(=O)C1=C(CN2CCOCC2)NC(=O)NC1c1cc(C)ccc1C` (stereo not given) gave Nrf2 block -5%, PI4K2A inh -2, Giardia killer -12, KB-V1 MDR tox inconclusive, A549 viability 0% and KB-3-1 tox inactive.
`CC(=O)Nc1ccc(NC(=O)COC(=O)c2ccccc2OCc2cccc(Br)c2)cc1` gave KB-V1 MDR tox inactive and KB-3-1 tox inactive.
Screening CCn1c2ccccc2c2cc(NC(=O)COC(=O)c3cc(OC)c(OC)cc3OC)ccc21 returned Nrf2 block 16µM*, PI4K2A inh 0, Giardia killer 15, KB-V1 MDR tox inactive, A549 viability -6% and KB-3-1 tox inactive.
Screening Cc1cccc(-n2cnc3c(c2=O)c2nc4ccccc4nc2n3Cc2ccco2)c1 returned PI4K2A inh -10, Giardia killer 4, KB-V1 MDR tox inactive, A549 viability -1% and KB-3-1 tox inconclusive.
`COc1cc(NC(=O)Cn2c(=O)oc3cc(S(=O)(=O)N4CCCCCC4)ccc32)cc(OC)c1` gave PI4K2A inh -1, KB-V1 MDR tox inconclusive, A549 viability 0% and KB-3-1 tox inactive.
Screening COc1ccc(-c2ccnc3nc(N4CCN(c5ccccc5)CC4)nn23)cc1 returned Nrf2 block inconclusive, PI4K2A inh 1, Giardia killer 5, KB-V1 MDR tox 21µM*, A549 viability 0% and KB-3-1 tox inconclusive.
CCOc1ccccc1NC(=O)Nc1cnccn1 was read as Nrf2 block -9%, PI4K2A inh 1, Giardia killer 14, KB-V1 MDR tox 6.5µM*, A549 viability -10% and KB-3-1 tox inactive.
`c1coc(-c2nc3cc4ccccc4cc3nc2-c2ccco2)c1` gave Nrf2 block inconclusive, Giardia killer inconclusive and A549 viability -12%.
For O=C(C1CCN(Cc2ccccc2O)CC1)N1CCN(Cc2ccc3c(c2)OCO3)CC1 the results were Nrf2 block -3%, PI4K2A inh 0, Giardia killer 16 and A549 viability -3%.
Screening CN1CCN(Cc2nc3ccccc3c(=O)n2Cc2nc(-c3cccc([N+](=O)[O-])c3)cs2)CC1 returned Nrf2 block -12%, PI4K2A inh -7, Giardia killer 9, KB-V1 MDR tox inactive, A549 viability inconclusive and KB-3-1 tox inactive.
`O=c1c2c(-c3ccc(Cl)cc3)csc2nc2n1CCC2` gave Nrf2 block 0%, PI4K2A inh -1, Giardia killer -11, KB-V1 MDR tox 18µM*, A549 viability -11% and KB-3-1 tox inactive.
For CCOC(=O)c1[nH]c2c(c1C)C(=O)CC(c1ccc(OC)c(OC)c1)C2 (stereo not given) the results were Nrf2 block -2%, PI4K2A inh 2, Giardia killer -12, KB-V1 MDR tox inactive, A549 viability -7% and KB-3-1 tox inactive.

High-throughput results as filed in PubChem BioAssay.
